# Measurements as given in the supplement of paper PMC12350171.
# Where a name gives a salt, the structure may show the parent alone. A number with no mark means an inactive call.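 How the source made its calls: active = AUC significantly below DMSO controls by Student t-fit with adjusted P under 0.01; inactive = not significantly reduced.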
# Tested on: Haemophilus parainfluenzae
# Test: growth AUC normalised to DMSO control (fraction of control); higher = less growth inhibition, active = hit call of the paper
# Conditions: 20 µM
# Outline: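 Pathogens were passaged twice under anaerobic conditions, then inoculated into pre-reduced mGAM plates at a starting OD578 of 0.01, with compound at 20 μM and 1% DMSO, and sealed with breathable membranes. For Haemophilus parainfluenzae, the medium was supplemented with hemin and NAD. OD578 was read every hour for 24 h in three biological replicates. Growth-curve AUC was calculated by the trapezoidal rule up to the exponential-to-stationary transition and normalised to DMSO controls on the same plate.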
row,SMILES,growth AUC normalised to DMSO control
1,CC(=O)Nc1nnc(S(N)(=O)=O)s1 [Acetazolamide],0.959
2,C[C@@H](O[C@H]1OCCN(Cc2n[nH]c(=O)[nH]2)[C@H]1c1ccc(F)cc1)c1cc(C(F)(F)F)cc(C(F)(F)F)c1 [Aprepitant],0.941
3,COc1cc([S+](C)[O-])ccc1-c1nc2cccnc2[nH]1 (configuration not stated) [Sulmazole],1
4,O=C1NCC2(CCN(CCc3ccccc3)CC2)O1 [Fenspiride hydrochloride],0.967
5,Cc1cc(-n2c(=O)[nH]c(=O)n(C)c2=O)ccc1Oc1ccc(SC(F)(F)F)cc1 [Toltrazuril],0.954
6,Nc1ccccc1S(N)(=O)=O [o-Sulfanilamide],0.898
7,CC1(C)O[C@@H]2C[C@H]3[C@@H]4C[C@H](F)C5=CC(=O)C=C[C@]5(C)[C@H]4[C@@H](O)C[C@]3(C)[C@]2(C(=O)CO)O1 [Flunisolide],0.945
